Results from PubChem BioAssay.
Activity calls are given as the source filed them.

What follows are molecules tested on XIP peptide (Xip251-270) binding (assay: XIP fragment 251-270 binding compounds – biochemical, small-molecule microarray, fluorescence 635/667 nm, 0.1 µg/mL protein, primary screen (AID 1182)). Conditions: fluorescent protein binding, 635 nm, higher = more signal, called active from +8 up or from −8 down.

Composite z-score, inactive:
CC(C)=NOCc1ccc(-c2cc(-c3ccccc3)no2)cc1 -0.191
CO[C@@H]1COC(=O)CC=C[C@@H](C)COC(=O)[C@H](COCc2ccccc2)NC(=O)CC=C[C@H]1C 0.0912
CCOC(=O)[C@H](CC(C)C)NC(=O)CCC1CC(OC(=O)NCc2cccc3ccccc23)CC2(CCCC(COC(=O)NCCN3CCOCC3)O2)O1 (stereo partly specified) 0.0634
COCCNC(=O)OCC1CCCC2(CC(OC(=O)NCCc3ccc(F)cc3)CC(CCC(=O)N[C@@H](C)C(=O)OC)O2)O1 (stereo partly specified) 0.417
CO[C@@H]1COC(=O)CC=C[C@@H](C)[C@@H]2C=C[C@H](O)[C@@H](COC(=O)[C@H](C)NC(=O)CC=C[C@H]1C)O2 0.78
COc1ccc(O[C@H]2C=C[C@@H](c3ccccc3)O[C@@H]2COC(=O)N2CCCCC2)cc1 -0.275
COc1ccc(O[C@H]2C=C[C@@H](c3ccccc3)O[C@@H]2CON=C[C@@H](C)[C@H](OCc2ccccc2)C(C)C)cc1 0.0702
CC(CCN1CCCCc2nc(C)c(C)cc21)=NOC(C)CN1CCCCc2nc(C)c(C)cc21 (stereo unspecified) 0.29
CC=CC1=C(CO)[C@H](O)[C@H]2O[C@H]2[C@H]1O -0.461
CO[C@H]([C@@H](C)[C@H](OC)c1ccccc1)[C@H](C)[C@@H](OC)[C@H](C)C(C)=O 0.111
O=C1[C@H]2[C@H]3[C@H](O)[C@H](O)CC(=NOCc4ccccc4)[C@@H]3CC[C@H]2C(=O)N1C1CCCCC1 -0.112
CO[C@@H]1COC(=O)CCC[C@@H](C)[C@H](OC)COC(=O)[C@H](Cc2ccccc2)NC(=O)CC=C[C@H]1C 0.0232
COc1ccc(-c2nc3c(c4c2C[C@H](C)OC4)CN(CCC(C)C)CC3)cc1 0.731
CC(=O)O[C@H]1C2=C(C(=O)[C@@H]3O[C@@H]31)[C@H]1C(C)O[C@@H]2[C@@]23C(=O)[C@@H]4O[C@@H]4[C@@H](O)C2=CO[C@H](C)[C@@H]13 (stereo partly specified) -0.179
CC(C)=CCCC(C)=CCON=C1[C@H]2CCn3c(=O)n(Cc4cc5c(cc4Cl)OCO5)c(=O)n3[C@H]2[C@H](O)[C@@H]2O[C@H]12 -0.0418
c1ccc(C2NCCc3c2[nH]c2ccccc32)cc1 (stereo unspecified) 0.657
Cc1cc2c(nc1C)CCCN2CC(O)CN1CCN(C)CC1 (stereo unspecified) 1.11
COC(=O)[C@H](C)NC(=O)[C@@H](C)CO 0.316
C[C@H](c1ccccc1)N1C(=O)[C@H]2[C@H]3[C@H](O)[C@H](O)CC(=O)[C@@H]3CC[C@H]2C1=O 0.0518
O=C1CCCC=C1C(O)CCOCc1ccccc1 (stereo unspecified) -0.294
O=C1[C@H]2[C@H]3[C@H](O)[C@H](O)CC(=NOC[C@@H](O)COCc4ccco4)[C@@H]3CC[C@H]2C(=O)N1c1ccc(F)cc1F -0.233
CCOC(=O)NN=C1C[C@@H](O)[C@@H](O)[C@@H]2[C@@H]3C(=O)N(C[C@@H]4CCCO4)C(=O)[C@@H]3CC[C@@H]12 0.0985
C[C@@H]1CCC2C(=O)N(Cc3ccccc3)C[C@@H](O)CN2[C@H]1c1ccc(Br)cc1 (stereo partly specified) 1
COC(=O)[C@H](C)NC(=O)CCC1CC(OC(=O)NCc2cccc3ccccc23)CC2(CCCC(COC(=O)NCCc3ccc(Cl)cc3)O2)O1 (stereo partly specified) -0.0057
O=C1C[C@@H](O)[C@@H](O)[C@@H]2[C@@H]3C(=O)N(C4CCCCC4)C(=O)[C@@H]3CC[C@H]12 -0.149
CC(C)CON=C1[C@H]2CCn3c(=O)n(-c4ccccc4)c(=O)n3[C@H]2[C@H](O)[C@@H]2O[C@H]12 0.142
